Experimental data published in PubChem BioAssay (NCATS).
Records with an inconclusive call do not appear. Activity calls are given as the source filed them. The call rests on the fitted dose curve; in most records, active means well fitted inhibition curve with a large enough effect; inconclusive means small, poorly fitted or top-dose-only effect; inactive means flat fitted curve, though single readings scatter.

The molecules below were run against Lysine-specific demethylase 5B (Homo sapiens) (UniProt Q9UGL1) (assay: Optimization screen for KDM5B Histone Demethylases FDH coupled qHTS against the LOPAC library (AID 1347166; further: 0% is about no effect)). Details: KDM5B demethylation, FDH-coupled NADH fluorescence (FDH is formaldehyde dehydrogenase); at 57.5 µM (top of the series).
In short: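 KDM5BDeltaAP (200nM final) preincubated 10 min with compound, then 12.5uM H3K4Me3, 25uM a-ketoglutarate, ascorbate, Fe(II), NAD+ and FDH added; 50mM HEPES pH 7.5, 0.01% Tween-20. NADH fluorescence (340/450 nm) change over 30 min, room temperature.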

Chain of Lysine-specific demethylase 5B (Homo sapiens) (Q9UGL1 whole entry, looked up): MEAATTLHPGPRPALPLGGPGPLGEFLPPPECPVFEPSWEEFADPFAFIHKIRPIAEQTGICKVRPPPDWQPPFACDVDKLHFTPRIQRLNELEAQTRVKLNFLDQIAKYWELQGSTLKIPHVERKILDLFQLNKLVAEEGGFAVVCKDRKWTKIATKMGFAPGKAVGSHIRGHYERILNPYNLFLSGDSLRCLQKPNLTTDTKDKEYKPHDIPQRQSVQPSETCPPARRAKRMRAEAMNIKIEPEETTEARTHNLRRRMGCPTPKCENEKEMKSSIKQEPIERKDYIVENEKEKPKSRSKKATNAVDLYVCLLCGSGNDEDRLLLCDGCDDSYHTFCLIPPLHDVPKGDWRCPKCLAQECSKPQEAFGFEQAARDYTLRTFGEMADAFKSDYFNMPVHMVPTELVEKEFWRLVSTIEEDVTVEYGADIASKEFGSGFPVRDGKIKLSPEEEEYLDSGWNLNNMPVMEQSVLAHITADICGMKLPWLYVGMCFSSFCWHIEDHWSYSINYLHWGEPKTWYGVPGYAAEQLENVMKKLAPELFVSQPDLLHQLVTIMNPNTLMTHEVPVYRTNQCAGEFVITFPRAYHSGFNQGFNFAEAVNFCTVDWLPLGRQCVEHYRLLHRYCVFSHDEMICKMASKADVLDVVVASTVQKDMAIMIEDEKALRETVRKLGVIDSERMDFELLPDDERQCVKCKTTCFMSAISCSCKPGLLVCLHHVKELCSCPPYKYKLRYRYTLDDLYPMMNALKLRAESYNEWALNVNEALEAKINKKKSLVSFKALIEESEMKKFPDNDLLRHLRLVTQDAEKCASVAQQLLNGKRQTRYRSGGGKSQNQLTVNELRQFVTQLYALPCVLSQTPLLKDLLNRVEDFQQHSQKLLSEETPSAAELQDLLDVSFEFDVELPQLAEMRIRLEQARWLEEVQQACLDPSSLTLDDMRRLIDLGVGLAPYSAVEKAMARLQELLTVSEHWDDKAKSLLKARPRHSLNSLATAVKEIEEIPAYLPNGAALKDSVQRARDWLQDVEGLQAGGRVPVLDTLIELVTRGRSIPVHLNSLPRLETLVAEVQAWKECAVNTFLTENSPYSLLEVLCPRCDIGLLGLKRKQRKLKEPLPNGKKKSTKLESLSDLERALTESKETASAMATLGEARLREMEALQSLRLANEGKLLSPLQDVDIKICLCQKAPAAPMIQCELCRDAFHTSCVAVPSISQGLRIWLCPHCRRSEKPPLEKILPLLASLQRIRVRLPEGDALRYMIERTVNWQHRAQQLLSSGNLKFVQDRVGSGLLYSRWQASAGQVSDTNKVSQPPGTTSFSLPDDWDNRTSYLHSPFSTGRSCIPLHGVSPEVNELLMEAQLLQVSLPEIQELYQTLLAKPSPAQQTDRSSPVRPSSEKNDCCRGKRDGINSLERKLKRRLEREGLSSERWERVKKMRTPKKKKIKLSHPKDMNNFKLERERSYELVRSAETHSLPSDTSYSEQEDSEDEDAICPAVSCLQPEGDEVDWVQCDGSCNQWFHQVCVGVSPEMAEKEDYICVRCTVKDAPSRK

Structure (SMILES) | activity, negative = inhibition
CC(N)=NCCCC[C@@H](N)C(=O)O | -21.9% (inactive)
O=c1onc2n1-c1cc(Br)ccc1OC2 | -6.75% (inactive)
CC1=C(C(=O)O)N2C(=O)[C@@H](NC(=O)C(N)C3=CCC=CC3)[C@H]2SC1 (some centres undefined) | -22.8% (inactive)
O=C(O)CCC(=O)N1CCCC1C(=O)O (centres undefined) | -3.62% (inactive)
N[C@@H](CCC(=O)N[C@H](CSN=O)C(=O)NCC(=O)O)C(=O)O | -9.68% (inactive)
Nc1ncnc2c1nc(Br)n2C1OC2COP(=O)(O)O[C@@H]2C1O (some centres undefined) | -2.56% (inactive)
CC[n+]1c(/C=C/C=C2/N(C)c3ccccc3C2(C)C)sc2ccccc21 | -25% (inactive)
N[C@@H](CCCC(=O)O)C(=O)O | -3.82% (inactive)
Cc1cc(Cn2cnc3c2C[C@@H](C(=O)O)N(C(=O)C(c2ccccc2)c2ccccc2)C3)ccc1N | 0.747% (inactive)
c1ccc(CN2CCC3(CCCc4ccccc43)CC2)cc1 | -0.246% (inactive)
COc1cc([C@@H]2c3cc4c(cc3[C@H](O)C3COC(=O)[C@@H]32)OCO4)cc(OC)c1OC (some centres undefined) | -3% (inactive)
C=CC1(C)CC(=O)C2(O)C(C)(O1)C(OC(C)=O)C(O)C1C(C)(C)CCC(O)C12C (centres undefined) | -2.72% (inactive)
CC(C)[C@@H]1CC[C@@H](C)C[C@@H]1P(=O)(c1ccccc1)c1ccccc1 | -4.33% (inactive)
O=C(O)[C@H]1NCCC[C@H]1C(=O)O | -4.16% (inactive)
Nc1ccc2c3c(cccc13)C(=O)NC2=O | -16.6% (inactive)
O=C(O)CCC/C=C\C[C@@H]1[C@@H](/C=C/[C@H](O)C2Cc3ccccc3C2)[C@@H](F)C[C@@H]1O | -5.83% (inactive)
Cc1ccc2c(c1)C(N1CCN(C)CC1)=Nc1cccnc1N2 | -6.11% (inactive)
CC(C)C[C@H](NC(=O)C1OC1C(=O)O)C(=O)NCCCCN=C(N)N (some centres undefined) | 0.286% (inactive)
CCC(=O)N1CCN(C(=O)c2ccccc2)CC1 | 3.19% (inactive)
N[C@H](C(=O)O)[C@H](Cc1ccccc1)C(=O)O | -9.48% (inactive)

Structure (SMILES) | activity, negative = inhibition
NC1(C(=O)O)CC1 | -7.89% (inactive)
NC(=O)c1ccccc1 | 0.361% (inactive)
c1ccc(C2CN3CCSC3=N2)cc1 (centres undefined) | -3.45% (inactive)
CCCCC[C@H](CC(=O)NO)C(=O)N[C@H](C(=O)N1CCC[C@H]1CO)C(C)C | 9.91% (inactive)
NC1CCN(O)C1=O (centres undefined) | -8.73% (inactive)
CSC(N)=NCCC[C@H](N)C(=O)O | -3.11% (inactive)
C[C@@H](NCCc1ccc(O)cc1)[C@@H](O)c1ccc(O)cc1 | -4.75% (inactive)
CCCCOC(=O)NS(=O)(=O)c1sc(CC(C)C)cc1-c1ccc(Cn2c(CC)nc3c(C)cc(C)nc32)cc1 | -19.3% (inactive)
N=C(N)SCCN | -12% (inactive)
N[C@@H](Cc1ccc(F)cc1)C(=O)O | -14.8% (inactive)
O=c1[nH]c2cc(Cl)ccc2c(O)c1-c1ccc(Oc2ccccc2)cc1 | -28.1% (inactive)
O=C(O)/C=C/c1cnc[nH]1 | -28.2% (inactive)
CC(=O)SC1CC2=CC(=O)CC[C@]2(C)C2CC[C@@]3(C)C(CC[C@@]34CCC(=O)O4)C12 (some centres undefined) | 0.621% (inactive)
COc1ccc2c(c1)c(CC(=O)O)c(C)n2C(=O)c1ccccc1 | 5.12% (inactive)
Cn1c(=O)c2c(nc(/C=C/c3cccc(Cl)c3)n2C)n(C)c1=O | -517% (active)
COc1ccc(CCn2nnnc2C2(c3ccc(C)cc3)CC2)cc1 | -4.62% (inactive)
N=C(N)c1ccc(OCCCCCOc2ccc(C(=N)N)cc2)cc1 (tested in a mixture with another compound) | -13.6% (inactive)
Cc1nc2n(c(=O)c1CCN1CCC(c3noc4cc(F)ccc34)CC1)CCCC2O (centres undefined) | -13.2% (inactive)
NC(=O)c1cc[n+](CC2=C(C(=O)O)N3C(=O)[C@@H](NC(=O)[C@@H](c4ccccc4)S(=O)(=O)[O-])[C@H]3SC2)cc1 | -15.3% (inactive)
